Measurements taken from PubChem BioAssay AID463173 (ICCB-Longwood Screening Facility, Harvard Medical School, 2010).
Among all 52,000 compounds or so, about 4,300 (8.3%) were called active. Many of the other results were omitted from the sample, so actives are more common in it than they were. Values without a mark were called inactive. Cut-off read from the data, not from the text of the source: active = survival mostly below about 52% (no sharp cut-off); inactive = mostly above about 56%.

The compounds below were run on DeltatarO mutant (assay: S. aureus survival, RN4220 and DeltatarO strains – OD600, teichoic acid synthesis inhibitors, primary screen (AID 463173)). Details: S. aureus RN4220 wild type/DeltatarO growth, OD600, 18 h, active compounds read low, concentration not given here.

Row | Structure (SMILES) | survival
1 | Cc1ccc(-c2nc(CN3C(=O)CN=C(c4ccccc4)c4ccccc43)c(C)o2)cc1 | 49%
2 | O=C(COc1cccc(Cl)c1)N1CCN(CCc2ccncc2)CC1 | 47% (active)
3 | CCC(C(=O)Nc1ccccc1F)N1C(=O)CN=C(c2ccccc2)c2ccccc21 (stereo unspecified) | 84%
4 | Cc1ccc(-c2nn3c(=O)cc(CN4CCN(C(=O)COc5ccc(C)c(C)c5)CC4)nc3s2)cc1 | 81%
5 | COc1ccc(/C=C/c2nc3ccccc3c(=O)n2-c2ccc(C)cc2)cc1O | 85%
6 | O=c1c2ccccc2nc(/C=C\c2cccc(Br)c2)n1-c1ccc(O)cc1 | 100%
7 | OC1CCNC2CCCCC12 (stereo unspecified) | 94%
8 | CCc1ccccc1NC(=O)c1cccn(Cc2ccccc2F)c1=O | 47% (active)
9 | Cc1ccc(C(C)C)c(OCC(=O)N2CCN(CCc3ccncc3)CC2)c1 | 42% (active)
10 | Cc1cccc(C)c1OCC(=O)Nc1ccc(Cl)cc1C(=O)c1ccccc1 | 17% (active)
11 | Cc1ccc(-n2c(/C=C/c3ccc(Br)s3)nc3ccccc3c2=O)cc1C | 90%
12 | CCN(CC)c1ccc(C=C(C#N)C#N)cc1 | 91%
13 | O=C(COc1ccc(Cl)cc1)Nc1ccc(Cl)cc1C(=O)c1ccccc1 | 83%
14 | Cc1ccc(-n2nc(C)c3c2NC(=O)CSC3c2ccc(O)cc2)cc1Cl (stereo unspecified) | 73%
15 | COC(=O)CC1=C(C(=O)OC)C2(C(=O)Nc3ccc(F)cc32)C(C#N)=C(N)O1 (stereo unspecified) | 65%
16 | CCN(CC)C(=O)c1ccc(NC(=O)Cn2nc(-c3ccc(C)cc3)c3ccccc3c2=O)cc1 | 50%
17 | CN1C(=O)C(Cc2cccs2)C(=O)N(C)C1=O | 80%
18 | CSc1ccc(/C=C/c2nc3ccccc3c(=O)n2-c2cccc(Cl)c2C)cc1 | 80%
19 | Cc1ccc(NC(=O)N(Cc2ccc3c(c2)OCO3)C2CCN(Cc3ccccc3)CC2)cc1F | 87%
20 | CN1CCc2nc3sc4c(=O)[nH]c(=O)[nH]c4c3cc2C1 | 79%
21 | COc1ccccc1CN1CCN(C(=O)COc2cccc(C)c2)CC1 | 162%

Row | Structure (SMILES) | survival
22 | Cc1ccc(-n2c(/C=C/c3cc(Br)cs3)nc3ccccc3c2=O)cc1C | 71%
23 | O=C1CC(c2cccnc2)Nc2ccc3ccccc3c21 (stereo unspecified) | 86%
24 | Cc1c(/C(CC(C)C)=N/O)c2ccccc2n1C | 79%
25 | N#Cc1cc(F)c(N2CCNCC2)cc1Cl | 74%
26 | Cc1cc(OCC(=O)N2CCN(CCc3ccncc3)CC2)cc(C)c1Cl | 57% (active)
27 | Cc1ccc(-n2c(/C=C/c3cc(Br)cs3)nc3ccccc3c2=O)cc1 | 74%
28 | CC(=O)Nc1c(O)[nH]c(=S)[nH]c1=O | 103%
29 | COc1cccc(C2SCC(=O)Nc3c2c(C)nn3-c2ccc(C)c(Cl)c2)c1OC (stereo unspecified) | 55%
30 | Cn1cc(/C=C/c2nc3ccccc3c(=O)n2-c2ccccc2)c2ccccc21 | 77%
31 | O=c1c2ccccc2nc(/C=C/c2ccccc2)n1-c1ccccc1F | 69%
32 | CCOC(=O)c1ccc(NC(=O)CSc2nc3c(cc2C#N)N2CCC3CC2)cc1 | 76%
33 | Cc1ccnc(NS(=O)(=O)c2ccc(N=Cc3c(O)n(C)c(=O)n(C)c3=O)cc2)n1 | 93%
34 | Cc1cccc(OC(C)C(=O)NCC2(N(C)C)CCCCC2)c1C (stereo unspecified) | 92%
35 | Cc1ccccc1-c1nc(CN2C(=O)CN=C(c3ccccc3)c3ccccc32)c(C)o1 | -1% (active)
36 | CSc1nc2ccccc2c(=O)n1-c1ccccc1C | 95%
37 | COc1cc(OC)cc(C(=O)Nc2ccc(Cl)cc2C(=O)c2ccccc2Cl)c1 | 171%
38 | O=C(Nc1ccc(Br)cc1C(=O)c1ccccc1Cl)c1ccccc1F | 52%
39 | CN1CCN(Cc2cn3ccccc3n2)CC1 | 104%
40 | CN1CCc2cc3c(c4c2C1Cc1ccccc1-4)OCO3 (stereo unspecified) | 12% (active)
41 | CC(C)Cc1nc2cccnc2n1C1CCNCC1 | 120%
42 | Cc1cccnc1-n1c(C)nc2ccccc2c1=O | 76%

Row | Structure (SMILES) | survival
43 | Cc1ccc(OCC(=O)N2CCN(CCc3ccncc3)CC2)cc1 | 86%
44 | Cc1ccc2c(c1)C(Cc1nc3ccccc3c(=O)n1-c1ccc(Br)cc1)C(=O)N2 (stereo unspecified) | 73%
45 | COc1ccc(CN2CCN(C(=O)COc3ccccc3)CC2)c(OC)c1 | 184%
46 | Cc1nc2ccccc2c(=O)n1-c1cccc(O)c1 | 96%
47 | Cc1ccc(Cn2cccc(C(=O)Nc3ccc4c(c3)OCO4)c2=O)cc1 | 75%
48 | O=C(Nc1ccc(F)c(Cl)c1)N(Cc1ccc2c(c1)OCO2)C1CCN(Cc2ccccc2)CC1 | 68%
49 | O=C1CN=C(c2ccccc2)c2cc(Cl)ccc2N1Cc1ccc(Cl)cc1 | 66%
50 | O=C(Nc1nc2ccccc2s1)c1cccn(Cc2ccccc2)c1=O | 83%
51 | COc1cccc(-n2c(/C=C\c3ccc(Cl)cc3)nc3ccccc3c2=O)c1 | 30% (active)
52 | CCN(CC)C(=O)c1ccc(NC(=O)CCn2nc(-c3ccc(Cl)cc3)c3ccccc3c2=O)cc1 | 47% (active)
53 | CCOC(=O)c1ccc(NC(=O)c2sc3nc4c(cc3c2N)N2CCC4CC2)cc1 | 68%
54 | Cc1ccccc1-n1nc(C)c2c1NC(=O)CSC2c1ccc(Cl)cc1 (stereo unspecified) | 21% (active)
55 | O=c1c2ccccc2nc(/C=C\c2ccccc2F)n1-c1ccc(O)cc1 | 67%
56 | O=c1c2ccccc2nc(/C=C\c2ccc(F)cc2)n1-c1ccccc1F | 94%
57 | CC1CC(=O)C2CCCCC2N1 (stereo unspecified) | 84%
58 | Nc1c(C(=O)Nc2ccc(Cl)cc2)sc2nc3c(cc12)N1CCC3CC1 | 55%
59 | Cc1ccc(-n2c(/C=C\c3ccc(F)c(F)c3)nc3ccccc3c2=O)c(C)c1 | 98%
60 | N#Cc1cc2c(nc1SCC(=O)Nc1cccc(F)c1)C1CCN2CC1 | -4% (active)
61 | COc1cccc(-n2c(/C=C/c3cccc(C)c3)nc3ccccc3c2=O)c1 | 0% (active)
